FMDV inh: foot and mouth disease virus antiviral activity; FMDV antiviral cell-based qHTS; 410,000 compounds, 1.2% hits; Potency, µM (doses to about 57.9 µM), for the others: at the top dose activity change, negative = inhibition, hits mostly inhibitors; AID 1159524; calls by dose curve; tested in HEK293T cells; also: read-out not given here; potency is read from the fitted curve at half-maximal effect; % is scaled to controls: 0 for no effect and ±100 for the full control effect; nearly all actives have a fitted effect of over 45% in size
HCV inhibitor: HCV inhibition; Huh7.5.1 HCVcc-Cre infection, luciferase reporter, 44 h; Potency, µM (titrated, usually from 41.8 µM), for inactives: at the top dose activity change, negative = inhibition, usual class: inhibitors; 340,000 compounds, 3.4% hits; active = well fitted inhibition curve with a large enough effect; inconclusive = small, poorly fitted or top-dose-only effect, or another doubt; inactive = no such curve, though single readings can be large or run the other way; also: potency is read from the fitted curve at half-maximal effect; % is scaled to controls: 0 for no effect and ±100 for the full control effect
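Luciferase read-out (15 sec integration) after a 15 min room-temperature substrate step quantifies HCVcc-Cre infection. Cells, 1,000 per well, had compound added 4 h post-plating, then virus at ~0.5 moi, and were cultured 44 h.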
HCMV inh: inhibitors of human cytomegalovirus; HFF cells, HCMV-luciferase reporter, 72 h; hits give low values; activity change, negative = inhibition, % at 57.5 µM; 410,000 compounds, 4.5% hits; in the data active = activity change below about -60%; inconclusive = no clear call, values can overlap the other calls; inactive = above about -39%; also: % is scaled to controls: 0 for no effect and ±100 for the full control effect
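After 16 h attachment at 37C, HFF cells received test compound and HCMV-luciferase (1 PFU/cell); reporter luminescence read 72 h later, data normalized against buffer-only and known inhibitor Salinomycin.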
Marburg entry inh: blocks Marburg virus binding to or entry into cells. Marburg virus pseudotyped entry inhibition, cell reporter. Potency, µM (highest dose often 37.8 µM), for the others: at the highest dose activity change, negative = inhibition, hits mostly inhibitors. 300,000 compounds, 1.8% hits. AID 540276; calls by dose curve; tested in HEK293 cells; also: potency is read from the fitted curve at half-maximal effect; % is scaled to controls: 0 for no effect and ±100 for the full control effect
LASV entry inh: inhibitors of Lassa virus binding or cell entry; 300,000 compounds, 1.2% hits; Potency, µM (doses to about 37.9 µM), inactives show top-dose activity change, negative = inhibition, hits mostly inhibitors; Lassa virus pseudotype entry inhibition, cell reporter; calls by dose curve; tested in HEK293 cells; also: potency is read from the fitted curve at half-maximal effect; % is scaled to controls: 0 for no effect and ±100 for the full control effect; nearly all actives have a fitted effect of over 50% in size
SARS PLP yeast: blocks SARS-CoV papain-like protease in a yeast assay | 330,000 compounds, 0.19% hits | AID 485353 | Potency, µM (titrated, usually from 32.9 µM), for the others: at the top dose activity, positive = growth rescue, usual class: activators | S. cerevisiae expressing SARS-CoV PLpro, growth rescue; calls by dose curve; also: potency is read from the fitted curve at half-maximal effect; 0% is about no effect; nearly all actives have a fitted effect of over 55% in size
Starred values were filed as active, the others as inactive; ? = inconclusive; · = no result given; [ ] = another dose, or the depositor's remark. A selection: hits, their analogues and other compounds. The true share with any hit is near 8%.

SMILES | FMDV inh | HCV inhibitor | HCMV inh | Marburg entry inh | LASV entry inh | SARS PLP yeast
C=CCn1cccc(C(=O)Nc2ccc(SC)cc2)c1=O | -10% | ? | · | · | · | -7%
CCCCCSc1cc(OC)c(CCNC)cc1OC | 0% | ? | -24 | ? | ? | -5%
O=[N+]([O-])c1cccnc1N1CCC(c2cc(-c3cccc(C(F)(F)F)c3)n[nH]2)CC1 | -6% | ? | -30 | ? | ? | -30%
Cn1cc(C(=O)c2ccc(Cl)cc2Cl)cc1C(=O)N/N=C(\N)COc1ccc(Cl)cc1 | ? | 13µM* | 0 | ? | ? | 21%
CN(Cc1cccc(F)c1)C(=O)c1cccc(S(=O)(=O)N2CCN(Cc3ccccc3)CC2)c1 | ? | -25% | · | -20% | 11% | -1%
COCCn1c(-c2ccccc2)c(C)n2c3c(=O)n(C)c(=O)n(C)c3nc12 | 3.2µM* | · | -34 | ? | -27%[46.1 µM] | ·
CCNc1nc(NCC)n2c(SC(C(=O)Nc3cc(C)ccc3OC)c3ccccc3)nnc2n1 (centres undefined) | -19% | ? | 17 | ? | -24% | -1%
COc1ccc(NS(=O)(=O)c2cc(NC(=O)Cn3cnc4c3c(=O)n(C)c(=O)n4C)ccc2C)cc1 | 31% | ? | -26 | · | · | 2%
CCNC(=O)CN(c1ccc(C)cc1)S(=O)(=O)c1ccccc1 | 19% | -10% | -83* | -25%[46.1 µM] | 1% | 1%
COc1ccc(S(=O)(=O)N2CCCCC2)cc1NC(=O)c1cnc(C)cn1 | 12% | 17% | 0 | 15% | -1% | 0%
CC(=O)C[C@H](O)CC(=O)[C@@H]1OC(=O)CCCCCCCCc2ccccc21 | 9% | 21% | 1 | · | · | -4%
Cc1ccc(NC(=O)[C@H](NC(=O)[C@@H]2Cc3ccccc3CN2)c2ccccc2)cc1 | 4% | 1% | · | · | · | -5%
CC(=O)OC(C)(C)C1Cc2cc3ccc(=O)oc3cc2O1 (centres undefined) | 18% | 5% | 29 | · | · | 2%
COc1ccc(-n2cc3ccc([N+](=O)[O-])cc3n2)cc1 | -35% | ? | -96* | ? | ? | -3%
Cc1ccc(S(=O)(=O)Oc2cccc(N3C(=O)C4CC=CCC4C3=O)c2)cc1 (centres undefined) | -19% | 2% | -5 | 0% | ? | 1%
C#CCCCO/N=C1\C[C@@H](O)[C@@H](O)[C@@H]2[C@@H]3C(=O)N(c4ccc(F)cc4F)C(=O)[C@@H]3CC[C@@H]12 | · | · | · | -8%[14.2 µM] | · | ·
C/C(=N\NC(=O)c1ccc(NS(=O)(=O)c2cccs2)cc1)c1ccc(C(C)(C)C)cc1 | -21% | 7.1µM* | 15 | ? | ? | -22%
COc1ccc(O)c(/C=N/Nc2nc(Nc3ccccc3)nc(-n3nc(C)cc3C)n2)c1 | -19% | ? | -77* | ? | 13µM* | 1%
CCN(CC)CC(=O)Nc1sc2c(c1C(=O)c1ccccc1OC)CCC2 | 0% | ? | -13 | ? | 11µM* | 0%
CCOC(=O)N1CCc2cc(OC)c(OC)c3c2c1cc1cc(OC)c(OC)cc13 | ? | ? | -12 | 7.9µM* | ? | ·
COCc1cc(C)nc(SCC[N+](C)(C)CC(=O)c2ccc(Br)cc2)c1C#N | -1% | 32µM* | -1 | 6%[46.1 µM] | -14% | 2%
Cc1cc2sc3ccc(C#CC4(O)CCCCC4)cc3c(=O)c2cc1C | 0.089µM* | -1% | -96* | · | · | ·
COc1ccc(C(O)c2nc(-c3ccccc3)cs2)cc1 (centres undefined) | -9% | · | 0 | · | · | ·
CCOc1ccc(OCc2ccc(C(=O)N3N=C(C(F)F)CC3(O)C(F)F)o2)cc1 (centres undefined) | -31% | -10% | 50 | -7% | -1% | 4%
Cc1ccc2c(c1)CCO[C@@]21O[C@H](CCO)C[C@H](O)[C@H]1O | -24% | · | 4 | · | · | ·
SMILES | FMDV inh | HCV inhibitor | HCMV inh | Marburg entry inh | LASV entry inh | SARS PLP yeast
COc1ccc(Nc2cc(C)nc3ccccc23)cc1 | -15% | ? | ? | ? | -1% | ·
COc1ccc(/C=N/N2CCOCC2)cc1OCc1ccccc1 | -4% | 1% | ? | -3%[46.1 µM] | 4% | 0%
COc1ccc(NC(=O)c2cccs2)cn1 | 16% | 5% | 34 | 7%[46.1 µM] | ? | -2%
Cc1c(/C=N/NC(=O)c2cccs2)c2ccccc2n1Cc1ccccc1Cl | 8% | ? | -81* | 2.9µM* | 4.1µM* | 1%
CCOc1ccc(CN(C)C(=O)c2ccc3c(c2)NC(=O)C(C)S3)cc1OC (centres undefined) | ? | 13µM* | -18 | · | · | -16%
C#CCCCON=C1C[C@@H](O)[C@H](O)[C@H]2[C@@H]3C(=O)N(c4ccc(F)cc4F)C(=O)[C@@H]3CC[C@@H]12 | · | · | · | -8%[14.2 µM] | · | ·
CCc1ccc(N2C(=O)NC(=O)/C(=C/c3cccn3CCOc3ccc(C)cc3)C2=O)cc1 | -21% | -1% | 69 | 15%[46.1 µM] | 2%[46.1 µM] | 20%
COc1ccc(C(=O)Oc2cccc(Nc3ncnc4ccccc34)c2)cc1OC | 20µM* | ? | -18 | ? | ? | -15%
Cc1c([C@@H](Nc2ccccn2)c2ccccc2)c(=O)n(-c2ccccc2)n1C | · | · | · | 22% | · | ·
CC(C)Oc1ccccc1C1CC(=O)Nc2cc3c(cc21)OCCO3 (centres undefined) | ? | ? | -103* | ? | ? | 1%
Cn1c(SCC(=O)Nc2nc3ccccc3s2)nnc1-c1ccccc1 | 32% | 25% | 41 | 1% | ? | -1%
Cc1ccc(C)n1-c1c(C(=O)NCCC(C)C)sc2ncccc12 | -11% | · | 18 | · | -6%[46.1 µM] | ·
COC(=O)c1cccc(Nc2cc(C)nc(-c3ccccc3O)n2)c1 | -16% | 0.79µM* | 33 | ? | -22% | -25%
CCOC(=O)N1CCN(C(=O)CSc2ccc3nnc(CCNC(=O)c4ccc(OC)cc4)n3n2)CC1 | -4% | -5% | 0 | 23%[46.1 µM] | ? | 4%
Clc1ccccc1OCc1nnc(-c2ccccc2Br)o1 | 66% | -8% | 83 | 6% | ? | -15%
CCOc1ccc(S(=O)(=O)NC(C)(C)C)cc1-c1nc2c(C(C)(C)C)nn(C)c2c(=O)[nH]1 | · | 7.1µM* | -37 | ? | 21µM* | ?
Cc1ccc(NC(=O)c2sc(-n3nc(C)c(Cc4ccc5c(c4)OCO5)c3C)nc2C)cc1Cl | -29% | · | 16 | 4%[46.1 µM] | 10%[46.1 µM] | ·
CC(C)OC(=O)CSc1nnc(-c2ccccn2)n1N | -3% | 13% | ? | 0% | 7% | 0%
Oc1cccc(-c2nc3c4c(ncn3n2)-c2ccccc2CC42CCCC2)c1 | ? | · | -93* | 23µM* | -17%[14.3 µM] | -40%
COc1cc(/C=N/NC(=S)Nc2cccc(C(=O)O)c2)ccc1O | ? | 2% | -27 | ? | ? | -4%
Cc1cccc(NCc2nnc3n2CCCCC3)c1C | 7% | · | 16 | · | 4%[46.1 µM] | ·
Cc1ccc2c(c1)-c1cc(C)nn1C(c1ccc3c(c1)OCO3)N2 (centres undefined) | 20% | 14µM* | 11 | 7% | -4% | -19%
CCCCNS(=O)(=O)c1ccc2nc(SCC(=O)c3ccccc3OC)[nH]c2c1 | -10% | ? | -79* | ? | -13% | 11%
COc1ccccc1C(c1nnnn1Cc1ccco1)N1CCN(c2cccc(C)c2C)CC1 (centres undefined) | -3% | 13µM* | -27 | ? | 9.2µM* | -4%
O=C(CCS(=O)(=O)c1ccccc1)Nc1ncc([N+](=O)[O-])s1 | 31% | 6% | ? | -7%[46.1 µM] | 15%[46.1 µM] | -10%

Source: PubChem BioAssay
